Data on eight sequences can be found in PMC7862700, “An all-to-all approach to the identification of sequence-specific readers for epigenetic DNA modifications on cytosine”.

Common to all, as to assay: DAPPL (digital affinity profiling via proximity ligation, sequencing); 10 mM Tris-HCl pH 7.5, 50 mM NaCl, 1 mM DTT, 4% glycerol, room temperature, 30 min; GST-TFs on glutathione beads, 16-mer random dsDNA library, 0.1% formaldehyde crosslink after washing; high values mean tight binding
What all share (settings): protein: recombinant; tags: N-terminal GST; dsDNA, one strand shown

Test [1] deals with T1, FLI1 (Homo sapiens, UniProt Q01543 1-452).
T1 sequence: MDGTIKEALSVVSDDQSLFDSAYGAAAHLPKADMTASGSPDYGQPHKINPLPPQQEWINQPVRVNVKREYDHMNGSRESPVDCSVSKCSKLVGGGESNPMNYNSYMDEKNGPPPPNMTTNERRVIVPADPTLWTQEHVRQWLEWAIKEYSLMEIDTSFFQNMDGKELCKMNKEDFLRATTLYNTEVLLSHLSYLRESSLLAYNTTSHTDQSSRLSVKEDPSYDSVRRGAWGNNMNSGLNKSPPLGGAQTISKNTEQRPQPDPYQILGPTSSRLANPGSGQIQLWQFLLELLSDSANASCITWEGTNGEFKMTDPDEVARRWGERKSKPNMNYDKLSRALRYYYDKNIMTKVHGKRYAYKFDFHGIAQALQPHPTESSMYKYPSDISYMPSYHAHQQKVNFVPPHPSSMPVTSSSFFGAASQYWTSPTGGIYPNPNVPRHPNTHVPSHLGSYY
Summed up: (§1)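 Human transcription factors fused to GST were expressed in yeast, captured on glutathione beads, given DNA barcodes and pooled with a GST-only negative control. Pools were incubated with 200 nmole of a 16-mer random double-stranded DNA library in Tris/NaCl/DTT/glycerol buffer at room temperature for 30 min. They were then washed, crosslinked with 0.1% formaldehyde, proximity-ligated (BsaI/T4 ligase, 1 h, 37 °C), PCR-amplified and sequenced on an Illumina NextSeq500. Binding signal is each 6-mer's read frequency for a factor divided by its frequency for the GST control.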

Test [2] has as its target T2, ELK1 (Homo sapiens, UniProt P19419 1-428).
T2 sequence: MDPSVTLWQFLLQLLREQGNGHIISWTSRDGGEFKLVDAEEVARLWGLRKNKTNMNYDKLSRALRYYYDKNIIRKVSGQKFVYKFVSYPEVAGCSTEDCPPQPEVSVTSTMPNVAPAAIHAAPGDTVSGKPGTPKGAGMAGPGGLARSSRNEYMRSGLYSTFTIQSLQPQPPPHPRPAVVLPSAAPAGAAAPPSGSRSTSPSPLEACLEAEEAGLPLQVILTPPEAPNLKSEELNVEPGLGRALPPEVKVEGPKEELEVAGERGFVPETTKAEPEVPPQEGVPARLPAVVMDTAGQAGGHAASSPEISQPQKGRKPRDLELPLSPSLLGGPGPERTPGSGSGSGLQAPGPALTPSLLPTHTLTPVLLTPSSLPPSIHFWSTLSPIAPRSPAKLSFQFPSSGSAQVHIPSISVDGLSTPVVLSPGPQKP
In short, it runs like this: as §1

The target of test [3] is T3, GABPA (Homo sapiens, UniProt Q06546 1-454).
T3 sequence: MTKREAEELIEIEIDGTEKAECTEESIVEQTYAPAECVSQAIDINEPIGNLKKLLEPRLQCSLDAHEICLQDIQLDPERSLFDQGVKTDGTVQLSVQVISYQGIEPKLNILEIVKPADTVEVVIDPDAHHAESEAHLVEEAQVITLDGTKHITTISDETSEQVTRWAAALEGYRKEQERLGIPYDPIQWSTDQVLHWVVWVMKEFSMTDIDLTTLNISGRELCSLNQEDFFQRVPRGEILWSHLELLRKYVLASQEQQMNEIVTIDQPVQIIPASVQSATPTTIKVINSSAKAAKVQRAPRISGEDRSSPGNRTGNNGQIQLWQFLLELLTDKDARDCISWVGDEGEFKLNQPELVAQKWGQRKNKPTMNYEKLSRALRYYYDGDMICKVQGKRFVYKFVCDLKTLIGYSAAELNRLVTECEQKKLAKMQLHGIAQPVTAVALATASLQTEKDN
Summed up: as §1

In test [4] the target is T4, ERG (Homo sapiens, UniProt P11308 1-479).
T4 sequence: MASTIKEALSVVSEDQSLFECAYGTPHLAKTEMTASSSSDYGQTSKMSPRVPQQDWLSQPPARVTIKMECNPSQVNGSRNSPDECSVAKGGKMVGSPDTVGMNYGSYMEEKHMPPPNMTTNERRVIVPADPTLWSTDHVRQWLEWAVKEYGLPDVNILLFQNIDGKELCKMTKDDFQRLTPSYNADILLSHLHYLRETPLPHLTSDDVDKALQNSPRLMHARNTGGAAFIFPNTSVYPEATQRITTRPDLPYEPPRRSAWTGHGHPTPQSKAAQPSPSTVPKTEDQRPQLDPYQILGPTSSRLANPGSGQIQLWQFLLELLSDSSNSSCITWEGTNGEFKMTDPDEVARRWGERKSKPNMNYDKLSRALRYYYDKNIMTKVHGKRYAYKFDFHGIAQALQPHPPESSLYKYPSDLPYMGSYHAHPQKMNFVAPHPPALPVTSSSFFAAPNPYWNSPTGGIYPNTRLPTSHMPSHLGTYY
In short, it runs like this: as §1

Test [5] addresses ELF1 (Homo sapiens, UniProt P32519 1-619). Summed up:
as §1

Test [6] addresses T5, EHF (Homo sapiens, UniProt Q9NZC4 1-300).
T5 sequence: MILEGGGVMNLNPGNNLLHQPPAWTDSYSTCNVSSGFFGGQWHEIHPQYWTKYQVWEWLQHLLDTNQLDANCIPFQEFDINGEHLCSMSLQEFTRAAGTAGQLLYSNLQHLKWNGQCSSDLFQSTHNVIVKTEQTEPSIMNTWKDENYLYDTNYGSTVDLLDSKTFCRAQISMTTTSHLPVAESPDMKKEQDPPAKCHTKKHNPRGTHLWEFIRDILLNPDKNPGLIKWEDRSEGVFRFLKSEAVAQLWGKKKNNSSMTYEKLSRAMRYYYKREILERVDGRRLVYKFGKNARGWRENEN
In short, it runs like this: as §1

The target of test [7] is SPI1 (Homo sapiens, UniProt P17947 1-270). In short, it runs like this:
as §1

Test [8] deals with SPIB (Homo sapiens, UniProt Q01892 1-262). In short, it runs like this: as §1
SPIB, sequence (Q01892 whole entry): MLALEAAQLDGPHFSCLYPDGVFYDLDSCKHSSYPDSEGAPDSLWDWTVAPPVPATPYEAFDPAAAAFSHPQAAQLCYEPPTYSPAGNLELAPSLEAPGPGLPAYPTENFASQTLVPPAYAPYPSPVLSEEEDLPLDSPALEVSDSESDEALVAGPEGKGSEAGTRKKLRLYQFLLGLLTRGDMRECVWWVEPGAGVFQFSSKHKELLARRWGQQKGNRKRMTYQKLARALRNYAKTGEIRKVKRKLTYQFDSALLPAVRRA
In test [9] the target is T6, ELK3 (Homo sapiens, UniProt P41970 1-407).
T6 sequence: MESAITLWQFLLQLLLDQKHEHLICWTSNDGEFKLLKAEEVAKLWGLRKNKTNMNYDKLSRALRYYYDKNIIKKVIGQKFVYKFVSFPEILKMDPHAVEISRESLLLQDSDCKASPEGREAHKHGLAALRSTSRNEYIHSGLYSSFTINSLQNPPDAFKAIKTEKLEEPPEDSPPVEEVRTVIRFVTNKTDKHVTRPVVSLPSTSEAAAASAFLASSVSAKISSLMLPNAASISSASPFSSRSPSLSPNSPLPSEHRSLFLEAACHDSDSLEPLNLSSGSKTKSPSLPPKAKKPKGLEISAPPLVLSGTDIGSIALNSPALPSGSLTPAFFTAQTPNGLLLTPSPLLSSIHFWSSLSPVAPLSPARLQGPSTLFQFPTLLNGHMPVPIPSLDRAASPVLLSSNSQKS
In short, it runs like this: as §1

ELF1, sequence (P32519 whole entry): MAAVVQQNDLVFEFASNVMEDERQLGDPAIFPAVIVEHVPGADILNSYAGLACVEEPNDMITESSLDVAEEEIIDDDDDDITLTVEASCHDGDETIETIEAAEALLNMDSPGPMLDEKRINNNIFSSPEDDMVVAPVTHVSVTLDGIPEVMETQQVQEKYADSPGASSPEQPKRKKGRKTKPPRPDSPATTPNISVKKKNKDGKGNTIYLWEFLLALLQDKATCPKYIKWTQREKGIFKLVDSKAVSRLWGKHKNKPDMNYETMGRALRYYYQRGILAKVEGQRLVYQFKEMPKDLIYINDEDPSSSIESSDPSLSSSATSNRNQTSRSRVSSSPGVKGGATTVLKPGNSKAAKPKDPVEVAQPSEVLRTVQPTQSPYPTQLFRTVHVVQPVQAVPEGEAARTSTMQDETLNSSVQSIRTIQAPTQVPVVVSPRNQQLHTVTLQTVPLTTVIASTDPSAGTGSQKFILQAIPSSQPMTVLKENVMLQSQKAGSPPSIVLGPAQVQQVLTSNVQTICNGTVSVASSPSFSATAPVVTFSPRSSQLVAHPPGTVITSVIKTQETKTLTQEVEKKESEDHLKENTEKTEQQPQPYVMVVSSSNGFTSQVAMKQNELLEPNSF

As for CCTCTC, the binding signal was 1.51 fold enrichment (6-mer frequency, TF over GST control) in [1]; 1.39 fold enrichment (6-mer frequency, TF over GST control) in [2]; 1.37 fold enrichment (6-mer frequency, TF over GST control) in test [3]; 1.37 fold enrichment (6-mer frequency, TF over GST control) in [4]; 1.43 fold enrichment (6-mer frequency, TF over GST control) in test [5]; 1.34 fold enrichment (6-mer frequency, TF over GST control) in test [6]. The binding signal in [7] is 1.39 fold enrichment (6-mer frequency, TF over GST control); in test [8] it was 1.44 fold enrichment (6-mer frequency, TF over GST control); in test [9], 1.44 fold enrichment (6-mer frequency, TF over GST control).

For the sequence CCAATG, the binding signal in test [1] is 1.14 fold enrichment (6-mer frequency, TF over GST control); in test [2], 1.11 fold enrichment (6-mer frequency, TF over GST control); in test [3] it was 1.14 fold enrichment (6-mer frequency, TF over GST control); in test [4] it was 1 fold enrichment (6-mer frequency, TF over GST control); in [5], 1.15 fold enrichment (6-mer frequency, TF over GST control); in test [6], 1.03 fold enrichment (6-mer frequency, TF over GST control). Further, the binding signal is 1.08 fold enrichment (6-mer frequency, TF over GST control) in test [7]; 1.15 fold enrichment (6-mer frequency, TF over GST control) in [8]; 1.08 fold enrichment (6-mer frequency, TF over GST control) in test [9].

On to CGGTTC, for which the binding signal in test [1] was 1.3 fold enrichment (6-mer frequency, TF over GST control); in test [2], 1.43 fold enrichment (6-mer frequency, TF over GST control); in [3], 1.19 fold enrichment (6-mer frequency, TF over GST control); in test [4] it was 1.28 fold enrichment (6-mer frequency, TF over GST control); in [5] it was 1.27 fold enrichment (6-mer frequency, TF over GST control); in test [6], 1.27 fold enrichment (6-mer frequency, TF over GST control). In addition, the binding signal in [7] was 1.3 fold enrichment (6-mer frequency, TF over GST control); in [8], 1.33 fold enrichment (6-mer frequency, TF over GST control); in test [9], 1.35 fold enrichment (6-mer frequency, TF over GST control).

Turning to GTGTTC, the binding signal is 1.13 fold enrichment (6-mer frequency, TF over GST control) in [1]; 1.25 fold enrichment (6-mer frequency, TF over GST control) in [2]; 1.26 fold enrichment (6-mer frequency, TF over GST control) in test [3]; 1.22 fold enrichment (6-mer frequency, TF over GST control) in test [4]; 1.1 fold enrichment (6-mer frequency, TF over GST control) in test [5]; 1.15 fold enrichment (6-mer frequency, TF over GST control) in test [6]. Further, the binding signal is 1.28 fold enrichment (6-mer frequency, TF over GST control) in [7]; 1.09 fold enrichment (6-mer frequency, TF over GST control) in [8]; 1.1 fold enrichment (6-mer frequency, TF over GST control) in test [9].

For the sequence TCGCAC, the binding signal in [1] was 1.11 fold enrichment (6-mer frequency, TF over GST control); in [2] it was 1.1 fold enrichment (6-mer frequency, TF over GST control); in [3], 1.09 fold enrichment (6-mer frequency, TF over GST control); in test [4], 1.07 fold enrichment (6-mer frequency, TF over GST control); in [5], 1.13 fold enrichment (6-mer frequency, TF over GST control); in test [6], 1.06 fold enrichment (6-mer frequency, TF over GST control). Besides, the binding signal is 1.13 fold enrichment (6-mer frequency, TF over GST control) in [7]; 1.02 fold enrichment (6-mer frequency, TF over GST control) in test [8]; 1.02 fold enrichment (6-mer frequency, TF over GST control) in [9].

Take CCTTGT: the binding signal was 1.33 fold enrichment (6-mer frequency, TF over GST control) in test [1]; 1.29 fold enrichment (6-mer frequency, TF over GST control) in test [2]; 1.25 fold enrichment (6-mer frequency, TF over GST control) in test [3]; 1.37 fold enrichment (6-mer frequency, TF over GST control) in test [4]; 1.23 fold enrichment (6-mer frequency, TF over GST control) in test [5]; 1.24 fold enrichment (6-mer frequency, TF over GST control) in [6]. Also, the binding signal was 1.25 fold enrichment (6-mer frequency, TF over GST control) in test [7]; 1.28 fold enrichment (6-mer frequency, TF over GST control) in test [8]; 1.18 fold enrichment (6-mer frequency, TF over GST control) in test [9].

Regarding TCAAAG, the binding signal in test [1] is 1.08 fold enrichment (6-mer frequency, TF over GST control); in test [2], 1.01 fold enrichment (6-mer frequency, TF over GST control); in [3], 1.13 fold enrichment (6-mer frequency, TF over GST control); in test [4], 1.09 fold enrichment (6-mer frequency, TF over GST control); in test [5], 1.19 fold enrichment (6-mer frequency, TF over GST control); in [6], 1.02 fold enrichment (6-mer frequency, TF over GST control). Moreover, the binding signal in test [7] is 1.1 fold enrichment (6-mer frequency, TF over GST control); in test [8], 1.11 fold enrichment (6-mer frequency, TF over GST control); in test [9], 1.15 fold enrichment (6-mer frequency, TF over GST control).

Turning to GTATAC, the binding signal in [1] is 1.28 fold enrichment (6-mer frequency, TF over GST control); in test [2], 1.3 fold enrichment (6-mer frequency, TF over GST control); in test [3], 1.32 fold enrichment (6-mer frequency, TF over GST control); in [4] it was 1.24 fold enrichment (6-mer frequency, TF over GST control); in test [5], 1.18 fold enrichment (6-mer frequency, TF over GST control); in test [6] it was 1.22 fold enrichment (6-mer frequency, TF over GST control). The binding signal was 1.18 fold enrichment (6-mer frequency, TF over GST control) in test [7]; 1.27 fold enrichment (6-mer frequency, TF over GST control) in test [8]; 1.28 fold enrichment (6-mer frequency, TF over GST control) in test [9].
